Cruzain Triton – qHTS Assay for Promiscuous and Specific Inhibitors of Cruzain (with detergent); Potency, µM, without a hit: max response, negative = inhibition, usual class: inhibitors; AID 1478, 2009; purified cruzain, Z-FR-AMC fluorescence, 0.01% Triton; Cruzipain (Trypanosoma cruzi), P25779; actives 0.43% (n = 200,000);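 also: plate controls were neutral wells for no effect and buffer without enzyme for full effect; nearly all actives have a fitted effect of over 40% in size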
Target sequence (P25779 123-467 limits assumed): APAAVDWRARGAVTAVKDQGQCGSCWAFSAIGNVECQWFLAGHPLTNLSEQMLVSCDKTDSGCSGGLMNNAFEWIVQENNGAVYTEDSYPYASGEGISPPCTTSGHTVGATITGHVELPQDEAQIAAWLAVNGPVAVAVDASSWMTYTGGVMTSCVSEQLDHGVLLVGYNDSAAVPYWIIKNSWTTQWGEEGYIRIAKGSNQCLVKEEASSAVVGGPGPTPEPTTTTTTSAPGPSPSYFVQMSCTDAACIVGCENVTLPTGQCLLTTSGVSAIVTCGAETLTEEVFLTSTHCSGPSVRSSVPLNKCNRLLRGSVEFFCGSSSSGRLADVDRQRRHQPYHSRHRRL
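Read-out: AMC fluorescence (360 nm excitation, 450 nm emission), four reads over 2 min, first-to-third difference used. Conditions: cruzain 1.5 nM, Z-FR-AMC 2 uM, pH 5.5 acetate, 5 mM DTT, 0.01% Triton X-100.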
Cruzain noTriton – qHTS Assay for Promiscuous and Specific Inhibitors of Cruzain (without detergent). Potency, µM, inactives show max response, negative = inhibition, usual class: inhibitors. actives 2.3% (n = 200,000). AID 1476, 2009. Cruzipain (Trypanosoma cruzi), P25779. purified cruzain, Z-FR-AMC fluorescence, no detergent;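 also: plate controls were enzyme without inhibitor for no effect and buffer without enzyme for full effect; nearly all actives have a fitted effect of over 40% in size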
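Purified cruzain at 1.5 nM, pre-incubated 15 min with compound at room temperature in 100 mM sodium acetate pH 5.5, 5 mM DTT, 0.00005% Triton X-100. Reaction started with 2 uM Z-FR-AMC; AMC fluorescence increase over 60 s gives rate.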
* hit, by the source's call; ? = inconclusive. The list is not random: actives were taken first. Their share in the collection is about 2.6%. Calls follow the shape of the dose curve; as a rule, active = well fitted curve in the direction sought with a large enough effect; inconclusive = small, poorly fitted or top-dose-only effect, or another doubt; inactive = no such curve, though single readings can be large; an effect the other way counts as inactive or inconclusive. Potency is read from the fitted curve at half-maximal effect.

SMILES	Cruzain Triton	Cruzain noTriton
Cc1cccc(NC(=O)CSc2nnc(-c3ccco3)c(-c3ccco3)n2)c1C	28µM*	7.9µM*
CSCCC(N)C(=O)O (configuration not stated)	-3%	0%
CCn1cc2nc(SCc3ccccc3F)n(Cc3ccc(C)cc3)c(=O)c2n1	3%	-22%
CCCCC[C@H](O)/C=C/C=C\C/C=C\C/C=C\CCCC(=O)O	-1%	-17%
Cc1ccc(-n2nc(C)c3nc(CCC(=O)Nc4cccc(C)c4C)c(=O)n(C)c32)cc1	1%	1%
O=C1CS(=O)(=O)C2(C(=O)N(Cc3ccccc3Cl)c3ccccc32)N1c1ccc(F)cc1 (configuration not stated)	-3%	2.5µM*
NC(=O)c1cn(-c2ccccc2)nc1-c1cc2ccccc2oc1=O	-3%	-1%
CCOc1ccccc1NC(=O)N1CCc2c(sc(C)c2CC)C1c1ccccc1 (configuration not stated)	-2%	?
Cc1ccc(-c2csc(N(CCc3ccccc3)C(=O)COc3ccccc3)n2)cc1	3%	-20%
N#C/C(C(=O)Oc1ccccc1)=C1/Nc2ccccc2-c2ccccc21	2%	13µM*
CS(=O)(=O)Oc1ccccc1/C=C1/N=C(c2ccc(F)cc2)OC1=O	14µM*	16µM*
CCC1CCc2c(sc(NC(=O)C3c4ccccc4Oc4ccccc43)c2C(=O)OC)C1 (configuration not stated)	1%	4µM*
O=C(N/N=C/C=C/c1ccccc1)c1ccncc1	-10%	3%
Cn1c(=O)c2c(ncn2CC(=O)Nc2cc(Cl)cc(Cl)c2)n(C)c1=O	-8%	8%
CCOc1cc(C2Nc3cccc4cccc(c34)N2)ccc1O	-2%	16µM*
Cc1ccc(-c2nn(-c3cc(Cl)ccc3[N+](=O)[O-])c(=O)c3ccccc23)cc1C	0%	13µM*
COc1ccc(CCNC(=O)c2ccc(Nc3nc4ccccc4n4nnnc34)cc2)cc1OC	-4%	-5%
CCN(C(=O)C1CCC(CNS(=O)(=O)c2cccc3nsnc23)CC1)c1cccc(C)c1 (configuration not stated)	-3%	15%
COc1ccc(NC(=O)/C=C/c2cc(Br)ccc2OC)cc1	-5%	-2%
Cc1ccc(C)c(NC(=O)Cn2c(=O)n(CC(=O)NCCc3ccccc3)c(=O)c3ccccc32)c1	-1%	1%
COc1ccccc1NC(=O)Cn1c(=O)n(CCc2c[nH]c3ccccc23)c(=O)c2cccnc21	-3%	20µM*
Cc1ccccc1-c1ncnn1-c1sc2c(c1C#N)CCCCC2	-2%	3%
COc1cccc(/C=C/c2nc(C#N)c(N3CCN(C)CC3)o2)c1	25µM*	3.2µM*
CCCSc1ncc(Cl)c(C(=O)Nc2ccc(S(=O)(=O)N3CCCC(C)C3)cc2)n1 (configuration not stated)	-10%	?
Cc1csc(NC(=O)c2cc([N+](=O)[O-])cc([N+](=O)[O-])c2)n1	-7%	-15%
SMILES	Cruzain Triton	Cruzain noTriton
O=C(CNc1cccc2ccccc12)N/N=C/C(Br)=C/c1ccccc1	-7%	-26%
COc1ccc(-c2c(C)nn3c(C(F)(F)F)cc(-c4ccccc4)nc23)cc1OC	1%	-1%
COc1cccc(-c2nc(-c3ccc4c(c3)-c3ccccc3S4(=O)=O)c(-c3ccccc3)[nH]2)c1OC	-10%	13µM*
COc1c2ccoc2nc2c(OC)c(O[C@@H]3O[C@H](C)[C@@H](O)[C@@H](O)[C@H]3O)ccc12	-1%	-2%
CCOc1ccc(-c2cc3c(=O)n(Cc4nc(-c5cccc(OC)c5OC)oc4C)ccn3n2)cc1Cl	-1%	7%
NC(=O)c1c(NC(=O)CS(=O)(=O)c2ccc(Cl)cc2)sc2c1CCCC2	-1%	4%
Cc1ccc(C2C=C(c3ccc(Cl)cc3)Nc3nc(NC(=O)c4ccco4)nn32)cc1 (configuration not stated)	-3%	2%
COC(=O)c1ccccc1NC(=O)NCc1ccc2c(c1)OCO2	1%	-9%
C/C(=N\NC(=O)CNC(=O)C(c1ccccc1)c1ccccc1)c1ccc(C(C)(C)C)cc1	1%	?
CCOC(=O)c1sc(Nc2nc3ccc(OC)cc3s2)cc1C	-4%	?
O=C(CSc1nc(C2CC2)nc2ccccc12)N1c2ccccc2Sc2ccc(C(F)(F)F)cc21	2%	4µM*
O=C(Nc1cc(-c2nc3ccccc3o2)ccc1Cl)c1sc2c([N+](=O)[O-])cccc2c1Cl	0%	5%
Cc1c(C(=O)N(Cc2ccccc2F)C2CCS(=O)(=O)C2)oc2ccc(F)cc12 (configuration not stated)	-7%	26%
CO[C@@H]1/C=C\O[C@]2(C)Oc3c(C)c(O)c4c(O)c(cc(O)c4c3C2=O)NC(=O)/C(C)=C\C=C/[C@H](C)[C@@H](O)[C@H](C)[C@H](O)C(C)[C@H](OC(C)=O)[C@@H]1C (some centres not stated)	-1%	?
COc1ccc(Cl)cc1N(CC(=O)N/N=C/c1ccc(OC(C)C)cc1)S(=O)(=O)c1ccc(C)c([N+](=O)[O-])c1	-2%	5µM*
CCCCOc1ccc(S(=O)(=O)Nc2ccc(NC(C)=O)cc2)cc1	-9%	-5%
CC(=O)Nc1nonc1-c1nnc(SCC(=O)Nc2cccc(C)c2C)n1-c1ccccc1	-3%	-8%
Cc1ccc2nc(-c3ccc(NC(=O)COC(=O)c4ccco4)cc3)sc2c1	-2%	?
O=C1C2=C(Nc3ccccc3SC2c2ccc(C(F)(F)F)cc2)c2ccccc21 (configuration not stated)	-3%	20µM*
COc1ccc(NC(=O)C(NC(=O)/C=C\c2ccc3c(c2)OCO3)c2ccc(OC)cc2)cc1 (configuration not stated)	-4%	?
O=C(/C(=N\Nc1ccc([N+](=O)[O-])cc1)Sc1nnnn1-c1ccccc1)c1ccccc1	-8%	?
Cc1ccc2[nH]c(CSc3nnc(NC(=O)COc4ccccc4Cl)s3)cc(=O)c2c1	-2%	-19%
CC1(C)CC[C@]2(C(=O)O)CC[C@]3(C)C(=CCC4[C@@]5(C)CC[C@H](O)C(C)(C)C5[C@H](O)C[C@]43C)C2C1 (some centres not stated)	1%	?
O=C(/C=C/c1ccc(N2CCCCC2)c([N+](=O)[O-])c1)c1ccc(S(=O)(=O)N2CCCC2)cc1	-6%	32µM*
Cc1sc(NC(=S)NC(=O)c2cccs2)nc1-c1ccc(C(C)C)cc1	0%	10µM*
SMILES	Cruzain Triton	Cruzain noTriton
CCOc1ccccc1NC(=O)Cn1cc(C(=O)c2cccc(OC)c2)c(=O)c2ccc(C)nc21	0%	-8%
C=CCCC(=O)Nc1nc(C)c(-c2csc(Nc3ccc(Cl)cc3Cl)n2)s1	-1%	?
CC(=O)c1ccc(NC(=O)CN(C)S(=O)(=O)c2cnc[nH]2)cc1	-1%	7%
COc1ccc(-c2nc(-c3ccccc3)oc2Nc2ccccc2C)cc1	-1%	-13%
CC(C)NC(=O)CSc1nc(-c2cccs2)cc(-c2ccccc2)c1C#N	-7%	20µM*
Cc1cc(C(=O)COC(=O)c2ccc(N)c([N+](=O)[O-])c2)c(C)n1-c1ccc2c(c1)OCO2	-2%	13µM*
Cc1ccc(Cl)cc1N1CCN(C(=O)c2ccc(NC(=O)c3nsc4ccccc34)cc2)CC1	2%	7.9µM*
Cc1nn(-c2ccccc2)c(N2CCCC2)c1/C=C1\N=C(c2ccc(OC(C)C)cc2)OC1=O	1.4µM*	5µM*
COc1cccc(CNC(=O)C(=O)Nc2c3c(nn2-c2ccccc2)CSC3)c1	0%	?
Cc1ccc(NC(=O)c2ccc(OC(=O)COc3ccc(Cl)c(C)c3)cc2)cc1	7%	16µM*
COc1ccc(CN(Cc2ccco2)c2cnc(S(C)(=O)=O)nc2C(=O)Nc2ccc(C)c(C)c2)cc1	-3%	20µM*

Compound activity deposited in PubChem by National Center for Advancing Translational Sciences (NCATS).
